# Laboratory results: PMC11006913
# Positions count from the first letter of the chain named.
# What was measured:
# Assay in all cases: PBM; 200 nM protein, PBS
# Details in all cases: dsDNA, one strand shown
# HOXA2 [1] = target: HOXA2 (Homo sapiens, UniProt O43364 129-215, R185T)
# HOXA2 [2] = target: HOXA2 (Homo sapiens, UniProt O43364 129-215)
# HOXA2 [3] = target: HOXA2 (Homo sapiens, UniProt O43364 129-215, Y150S)
# HOXB9 [4] = target: HOXB9 (Homo sapiens, UniProt P17482 171-250)
# HOXB9 [5] = target: HOXB9 (Homo sapiens, UniProt P17482 171-250, R186Q)
# ALX3 [6] = target: ALX3 (Homo sapiens, UniProt O95076 139-225, N203Q)
# ALX3 [7] = target: ALX3 (Homo sapiens, UniProt O95076 139-225)
# ALX3 [8] = target: ALX3 (Homo sapiens, UniProt O95076 139-225, N203S)
# NKX2-6 [9] = target: T1, NKX2-6 (Homo sapiens, UniProt A6NCS4 118-204)
# T1 sequence: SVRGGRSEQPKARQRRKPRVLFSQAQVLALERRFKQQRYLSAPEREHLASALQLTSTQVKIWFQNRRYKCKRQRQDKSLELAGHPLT
# NKX2-6 [10] = target: T2, NKX2-6 (Homo sapiens, UniProt A6NCS4 118-204, F151L)
# T2 sequence: T1 sequence with F34L
# CRX = CRX (Homo sapiens, UniProt O43186 26-111, R41L)
# HOXB6 = HOXB6 (Homo sapiens, UniProt P17509 132-218)
# NKX2-6 [11] = target: T3, NKX2-6 (Homo sapiens, UniProt A6NCS4 118-204, R150C)
# T3 sequence: T1 sequence with R33C
# NKX3-2 [12] = target: NKX3-2 (Homo sapiens, UniProt P78367 192-278, P234S)
# NKX3-2 [13] = target: NKX3-2 (Homo sapiens, UniProt P78367 192-278)
# HOXC9 [14] = target: HOXC9 (Homo sapiens, UniProt P31274 178-260)
# MSX2 [15] = target: MSX2 (Homo sapiens, UniProt P35548 130-214)
# HOXC9 [16] = target: HOXC9 (Homo sapiens, UniProt P31274 178-260, R222W)
# MSX2 [17] = target: MSX2 (Homo sapiens, UniProt P35548 130-214, F161Y)
# PROP1 [18] = target: PROP1 (Homo sapiens, UniProt O75360 56-141)
# PROP1 [19] = target: PROP1 (Homo sapiens, UniProt O75360 56-141, R99H)
# PROP1 [20] = target: PROP1 (Homo sapiens, UniProt O75360 56-141, F88S)
# PROP1 (Homo sapiens, UniProt O75360 56-141, F88S), sequence (O75360 56-141 F88S): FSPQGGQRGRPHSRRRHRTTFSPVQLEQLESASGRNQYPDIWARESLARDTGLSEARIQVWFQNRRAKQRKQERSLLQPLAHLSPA
# HOXA2 (Homo sapiens, UniProt O43364 129-215), sequence (O43364 129-215): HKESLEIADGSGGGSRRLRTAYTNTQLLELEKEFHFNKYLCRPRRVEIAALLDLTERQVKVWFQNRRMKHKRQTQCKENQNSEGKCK
# HOXC9 (Homo sapiens, UniProt P31274 178-260), sequence (P31274 178-260): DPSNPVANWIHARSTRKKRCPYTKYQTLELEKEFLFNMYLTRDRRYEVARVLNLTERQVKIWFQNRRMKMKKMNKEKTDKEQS
# HOXB9 (Homo sapiens, UniProt P17482 171-250), sequence (P17482 171-250): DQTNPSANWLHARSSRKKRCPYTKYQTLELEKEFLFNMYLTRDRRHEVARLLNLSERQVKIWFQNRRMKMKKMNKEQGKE
# HOXB9 (Homo sapiens, UniProt P17482 171-250, R186Q), sequence (P17482 171-250 R186Q): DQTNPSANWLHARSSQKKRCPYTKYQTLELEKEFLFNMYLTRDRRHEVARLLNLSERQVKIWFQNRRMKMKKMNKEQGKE
# NKX3-2 (Homo sapiens, UniProt P78367 192-278), sequence (P78367 192-278): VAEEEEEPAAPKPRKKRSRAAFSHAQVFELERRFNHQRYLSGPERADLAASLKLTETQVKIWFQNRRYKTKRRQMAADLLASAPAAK
# HOXA2 (Homo sapiens, UniProt O43364 129-215, R185T), sequence (O43364 129-215 R185T): as the sequence (O43364 129-215) above, with R57T counted along it
# HOXA2 (Homo sapiens, UniProt O43364 129-215, Y150S), sequence (O43364 129-215 Y150S): as the sequence (O43364 129-215) above, with Y22S counted along it
# NKX3-2 (Homo sapiens, UniProt P78367 192-278, P234S), sequence (P78367 192-278 P234S): as the sequence (P78367 192-278) above, with P43S counted along it
# ALX3 (Homo sapiens, UniProt O95076 139-225, N203Q), sequence (O95076 139-225 N203Q): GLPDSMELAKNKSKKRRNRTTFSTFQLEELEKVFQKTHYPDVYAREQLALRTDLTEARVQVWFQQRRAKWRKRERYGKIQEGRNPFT
# PROP1 (Homo sapiens, UniProt O75360 56-141), sequence (O75360 56-141): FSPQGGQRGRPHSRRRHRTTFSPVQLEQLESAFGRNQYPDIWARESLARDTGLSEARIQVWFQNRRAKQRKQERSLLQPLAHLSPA
# PROP1 (Homo sapiens, UniProt O75360 56-141, R99H), sequence (O75360 56-141 R99H): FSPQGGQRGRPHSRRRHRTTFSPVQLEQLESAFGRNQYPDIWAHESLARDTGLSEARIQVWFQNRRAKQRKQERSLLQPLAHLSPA
# HOXB6, sequence (P17509 132-218): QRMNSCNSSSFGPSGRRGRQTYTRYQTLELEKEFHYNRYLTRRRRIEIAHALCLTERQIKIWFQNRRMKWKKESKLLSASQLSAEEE
# MSX2 (Homo sapiens, UniProt P35548 130-214, F161Y), sequence (P35548 130-214 F161Y): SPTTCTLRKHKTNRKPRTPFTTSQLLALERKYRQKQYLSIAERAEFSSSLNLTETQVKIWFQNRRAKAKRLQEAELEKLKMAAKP
# CRX, sequence (O43186 26-111 R41L): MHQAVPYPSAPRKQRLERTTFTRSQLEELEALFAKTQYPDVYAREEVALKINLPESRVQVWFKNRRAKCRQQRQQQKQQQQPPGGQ
# ALX3 (Homo sapiens, UniProt O95076 139-225, N203S), sequence (O95076 139-225 N203S): as the sequence (O95076 139-225 N203Q) above, with Q65S counted along it
# MSX2 (Homo sapiens, UniProt P35548 130-214), sequence (P35548 130-214): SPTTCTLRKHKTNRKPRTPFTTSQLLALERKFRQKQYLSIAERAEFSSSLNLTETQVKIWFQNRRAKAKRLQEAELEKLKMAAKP
# HOXC9 (Homo sapiens, UniProt P31274 178-260, R222W), sequence (P31274 178-260 R222W): as the sequence (P31274 178-260) above, with R45W counted along it
# ALX3 (Homo sapiens, UniProt O95076 139-225), sequence (O95076 139-225): as the sequence (O95076 139-225 N203Q) above, with Q65N counted along it
sequence,measurement,setting,value
AGGTTGAT,binding signal,HOXA2 [1],"8.92 upbm affinity estimate (log intensity, higher = more binding, comparable within an allelic series)"
same,binding signal,HOXA2 [2],"9.03 upbm affinity estimate (log intensity, higher = more binding, comparable within an allelic series)"
AATTGGGC,binding signal,HOXA2 [1],"9.64 upbm affinity estimate (log intensity, higher = more binding, comparable within an allelic series)"
same,binding signal,HOXA2 [3],"10.6 upbm affinity estimate (log intensity, higher = more binding, comparable within an allelic series)"
same,binding signal,HOXA2 [2],"9.35 upbm affinity estimate (log intensity, higher = more binding, comparable within an allelic series)"
AAAATACC,binding signal,HOXB9 [4],"9.6 upbm affinity estimate (log intensity, higher = more binding, comparable within an allelic series)"
same,binding signal,HOXB9 [5],"9.45 upbm affinity estimate (log intensity, higher = more binding, comparable within an allelic series)"
AACTATTG,binding signal,HOXA2 [1],"8.83 upbm affinity estimate (log intensity, higher = more binding, comparable within an allelic series)"
same,binding signal,HOXA2 [2],"8.91 upbm affinity estimate (log intensity, higher = more binding, comparable within an allelic series)"
AAATACCC,binding signal,HOXA2 [1],"9.06 upbm affinity estimate (log intensity, higher = more binding, comparable within an allelic series)"
same,binding signal,HOXA2 [2],"8.99 upbm affinity estimate (log intensity, higher = more binding, comparable within an allelic series)"
AACTAAAA,binding signal,HOXA2 [1],"8.87 upbm affinity estimate (log intensity, higher = more binding, comparable within an allelic series)"
same,binding signal,HOXA2 [3],"10.6 upbm affinity estimate (log intensity, higher = more binding, comparable within an allelic series)"
same,binding signal,HOXA2 [2],"8.87 upbm affinity estimate (log intensity, higher = more binding, comparable within an allelic series)"
ACAATACC,binding signal,HOXB9 [4],"9.73 upbm affinity estimate (log intensity, higher = more binding, comparable within an allelic series)"
GTTTGCAA,binding signal,HOXA2 [1],"8.76 upbm affinity estimate (log intensity, higher = more binding, comparable within an allelic series)"
same,binding signal,HOXA2 [2],"8.78 upbm affinity estimate (log intensity, higher = more binding, comparable within an allelic series)"
AATGTGAA,binding signal,HOXB9 [4],"10 upbm affinity estimate (log intensity, higher = more binding, comparable within an allelic series)"
same,binding signal,ALX3 [6],"8.3 upbm affinity estimate (log intensity, higher = more binding, comparable within an allelic series)"
same,binding signal,ALX3 [7],"9.35 upbm affinity estimate (log intensity, higher = more binding, comparable within an allelic series)"
same,binding signal,HOXB9 [5],"9.94 upbm affinity estimate (log intensity, higher = more binding, comparable within an allelic series)"
same,binding signal,ALX3 [8],"8.37 upbm affinity estimate (log intensity, higher = more binding, comparable within an allelic series)"
AGATAGAT,binding signal,HOXA2 [1],"8.87 upbm affinity estimate (log intensity, higher = more binding, comparable within an allelic series)"
same,binding signal,HOXA2 [2],"8.71 upbm affinity estimate (log intensity, higher = more binding, comparable within an allelic series)"
ATTTCATC,binding signal,HOXA2 [1],"8.72 upbm affinity estimate (log intensity, higher = more binding, comparable within an allelic series)"
same,binding signal,HOXA2 [3],"10.6 upbm affinity estimate (log intensity, higher = more binding, comparable within an allelic series)"
same,binding signal,HOXA2 [2],"8.75 upbm affinity estimate (log intensity, higher = more binding, comparable within an allelic series)"
GGCGATAA,binding signal,HOXB9 [4],"10.4 upbm affinity estimate (log intensity, higher = more binding, comparable within an allelic series)"
same,binding signal,HOXB9 [5],"10.3 upbm affinity estimate (log intensity, higher = more binding, comparable within an allelic series)"
AAACATAA,binding signal,HOXA2 [1],"9.4 upbm affinity estimate (log intensity, higher = more binding, comparable within an allelic series)"
same,binding signal,HOXA2 [2],"9.53 upbm affinity estimate (log intensity, higher = more binding, comparable within an allelic series)"
ATCAGAAA,binding signal,HOXA2 [1],"8.59 upbm affinity estimate (log intensity, higher = more binding, comparable within an allelic series)"
same,binding signal,HOXA2 [3],"10.6 upbm affinity estimate (log intensity, higher = more binding, comparable within an allelic series)"
same,binding signal,HOXA2 [2],"8.63 upbm affinity estimate (log intensity, higher = more binding, comparable within an allelic series)"
CATCTACG,binding signal,HOXA2 [1],"8.85 upbm affinity estimate (log intensity, higher = more binding, comparable within an allelic series)"
same,binding signal,HOXA2 [3],"10.7 upbm affinity estimate (log intensity, higher = more binding, comparable within an allelic series)"
same,binding signal,HOXA2 [2],"9.05 upbm affinity estimate (log intensity, higher = more binding, comparable within an allelic series)"
ACTCGTAA,binding signal,HOXA2 [1],"9.32 upbm affinity estimate (log intensity, higher = more binding, comparable within an allelic series)"
same,binding signal,HOXA2 [2],"9.32 upbm affinity estimate (log intensity, higher = more binding, comparable within an allelic series)"
CCTATTTA,binding signal,HOXB9 [4],"10.4 upbm affinity estimate (log intensity, higher = more binding, comparable within an allelic series)"
same,binding signal,NKX2-6 [9],"11.2 upbm affinity estimate (log intensity, higher = more binding, comparable within an allelic series)"
same,binding signal,HOXB9 [5],"10.2 upbm affinity estimate (log intensity, higher = more binding, comparable within an allelic series)"
same,binding signal,NKX2-6 [10],"9.86 upbm affinity estimate (log intensity, higher = more binding, comparable within an allelic series)"
AGATGTAA,binding signal,HOXA2 [1],"9.25 upbm affinity estimate (log intensity, higher = more binding, comparable within an allelic series)"
same,binding signal,HOXA2 [2],"9.27 upbm affinity estimate (log intensity, higher = more binding, comparable within an allelic series)"
TATCAAAA,binding signal,HOXA2 [1],"8.75 upbm affinity estimate (log intensity, higher = more binding, comparable within an allelic series)"
same,binding signal,HOXA2 [2],"8.82 upbm affinity estimate (log intensity, higher = more binding, comparable within an allelic series)"
ATATAGTA,binding signal,HOXB9 [4],"10.2 upbm affinity estimate (log intensity, higher = more binding, comparable within an allelic series)"
same,binding signal,ALX3 [6],"8.55 upbm affinity estimate (log intensity, higher = more binding, comparable within an allelic series)"
same,binding signal,HOXB9 [5],"10.1 upbm affinity estimate (log intensity, higher = more binding, comparable within an allelic series)"
ACAACTTA,binding signal,HOXA2 [1],"9.5 upbm affinity estimate (log intensity, higher = more binding, comparable within an allelic series)"
same,binding signal,HOXA2 [3],"10.7 upbm affinity estimate (log intensity, higher = more binding, comparable within an allelic series)"
same,binding signal,HOXA2 [2],"9.5 upbm affinity estimate (log intensity, higher = more binding, comparable within an allelic series)"
AAATCAGC,binding signal,HOXA2 [1],"9.59 upbm affinity estimate (log intensity, higher = more binding, comparable within an allelic series)"
same,binding signal,HOXA2 [3],"10.7 upbm affinity estimate (log intensity, higher = more binding, comparable within an allelic series)"
same,binding signal,HOXA2 [2],"9.43 upbm affinity estimate (log intensity, higher = more binding, comparable within an allelic series)"
AAACTTAA,binding signal,HOXA2 [1],"8.91 upbm affinity estimate (log intensity, higher = more binding, comparable within an allelic series)"
same,binding signal,HOXA2 [2],"8.97 upbm affinity estimate (log intensity, higher = more binding, comparable within an allelic series)"
ATTTAATC,binding signal,CRX,"12.3 upbm affinity estimate (log intensity, higher = more binding, comparable within an allelic series)"
AATACCAT,binding signal,HOXB6,"10.3 upbm affinity estimate (log intensity, higher = more binding, comparable within an allelic series)"
AAGTGCAC,binding signal,NKX2-6 [11],"11.6 upbm affinity estimate (log intensity, higher = more binding, comparable within an allelic series)"
same,binding signal,NKX3-2 [12],"12.6 upbm affinity estimate (log intensity, higher = more binding, comparable within an allelic series)"
same,binding signal,NKX3-2 [13],"12.7 upbm affinity estimate (log intensity, higher = more binding, comparable within an allelic series)"
TACACTCA,binding signal,NKX2-6 [11],"11.1 upbm affinity estimate (log intensity, higher = more binding, comparable within an allelic series)"
same,binding signal,NKX3-2 [12],"11.9 upbm affinity estimate (log intensity, higher = more binding, comparable within an allelic series)"
same,binding signal,NKX3-2 [13],"12 upbm affinity estimate (log intensity, higher = more binding, comparable within an allelic series)"
GAACATTC,binding signal,HOXC9 [14],"10.5 upbm affinity estimate (log intensity, higher = more binding, comparable within an allelic series)"
AAAGTGGT,binding signal,NKX2-6 [11],"11.7 upbm affinity estimate (log intensity, higher = more binding, comparable within an allelic series)"
same,binding signal,NKX3-2 [12],"12.7 upbm affinity estimate (log intensity, higher = more binding, comparable within an allelic series)"
same,binding signal,NKX3-2 [13],"12.8 upbm affinity estimate (log intensity, higher = more binding, comparable within an allelic series)"
ACCCTTAT,binding signal,HOXC9 [14],"10.8 upbm affinity estimate (log intensity, higher = more binding, comparable within an allelic series)"
same,binding signal,MSX2 [15],"10.8 upbm affinity estimate (log intensity, higher = more binding, comparable within an allelic series)"
same,binding signal,HOXC9 [16],"10.2 upbm affinity estimate (log intensity, higher = more binding, comparable within an allelic series)"
same,binding signal,MSX2 [17],"10.7 upbm affinity estimate (log intensity, higher = more binding, comparable within an allelic series)"
AAAGTGCA,binding signal,NKX2-6 [11],"11.2 upbm affinity estimate (log intensity, higher = more binding, comparable within an allelic series)"
same,binding signal,NKX2-6 [9],"12.2 upbm affinity estimate (log intensity, higher = more binding, comparable within an allelic series)"
same,binding signal,NKX2-6 [10],"10.1 upbm affinity estimate (log intensity, higher = more binding, comparable within an allelic series)"
AGCCCCCG,binding signal,NKX2-6 [11],"9.1 upbm affinity estimate (log intensity, higher = more binding, comparable within an allelic series)"
same,binding signal,PROP1 [18],"6.76 upbm affinity estimate (log intensity, higher = more binding, comparable within an allelic series)"
same,binding signal,PROP1 [19],"6.62 upbm affinity estimate (log intensity, higher = more binding, comparable within an allelic series)"
same,binding signal,PROP1 [20],"6.15 upbm affinity estimate (log intensity, higher = more binding, comparable within an allelic series)"
ATCACTTA,binding signal,NKX2-6 [11],"11.6 upbm affinity estimate (log intensity, higher = more binding, comparable within an allelic series)"
same,binding signal,NKX2-6 [9],"13.3 upbm affinity estimate (log intensity, higher = more binding, comparable within an allelic series)"
same,binding signal,NKX2-6 [10],"10.4 upbm affinity estimate (log intensity, higher = more binding, comparable within an allelic series)"
TATCTCAA,binding signal,HOXC9 [14],"11 upbm affinity estimate (log intensity, higher = more binding, comparable within an allelic series)"
AAGTGGTG,binding signal,NKX2-6 [11],"11.6 upbm affinity estimate (log intensity, higher = more binding, comparable within an allelic series)"
same,binding signal,NKX3-2 [12],"12.7 upbm affinity estimate (log intensity, higher = more binding, comparable within an allelic series)"
same,binding signal,NKX3-2 [13],"12.8 upbm affinity estimate (log intensity, higher = more binding, comparable within an allelic series)"
